Results as given in PubChem BioAssay (EPA / NIEHS).
Values joined by “and” are separate entries in the source; they are usually repeats but may differ in a detail not shown here. Equal values may be shown once. Inconclusive results are not listed. The source holds several records for some structures; these can differ, active in one and inactive in another. Active and inactive are the calls of the source. How the source made its calls, unless noted: active means hit-call score of the fitted dose curve at least 0.9, where 1 is the maximum; inactive means score below 0.9.

Legend:
[1] = read-out: Monokine induced gamma interferon (MIG), CXCL9 (gene 4283); test: BSK_SAg_MIG: BioMAP Diversity Plus: SAg Assay for Monokine induced gamma interferon (MIG) Biomarker Activity (AID 2283092); conditions: primary human HUVEC with PBMC; actives raise or lower the signal
Method in brief: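 ELISA readout of MIG/CXCL9; primary human umbilical vein endothelial cells co-cultured with peripheral blood mononuclear cells; 24 h post-dose; gain/loss fit vs DMSO baseline.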

[2] = read-out: Interleukin-8 (IL8), CXCL8 (gene 3576); test: BSK_SAg_IL8: BioMAP Diversity Plus: SAg Assay for Interleukin-8 (IL8) Biomarker Activity (AID 2283094); conditions: primary human HUVEC with PBMC; actives raise or lower the signal
Method in brief: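 Primary human endothelial cells with PBMC, exposed 24 h; IL-8 determined by ELISA, analysed bidirectionally relative to DMSO.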

[3] = BSK_SAg_Proliferation: Cell Proliferation Assessment in the BioMAP Diversity Plus: SAg Assay (AID 2283095); conditions: primary human HUVEC with PBMC;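 further: relative cell number as total protein by SRB absorbance in sub-confluent culture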
Method in brief: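 A human primary co-culture of umbilical vein endothelium and blood mononuclear cells receives compound; relative cell number is quantified at 96 h by SRB staining and 560 nm absorbance, with DMSO-referenced bidirectional curve fitting.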

[4] = BSK_SAg_SRB: Viability Assessment in the BioMAP Diversity Plus: SAg Assay (AID 2283096); conditions: primary human HUVEC with PBMC;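 further: cells read one day after compound addition; hits may be either gain or loss of signal compared with DMSO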
Method in brief: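 SRB absorbance at 560 nm served as the viability read-out. Cells (HUVEC plus peripheral blood mononuclear cells) were TCA-fixed and stained 24 h post-dosing; activity fitted in both directions against DMSO controls.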

[5] = target: human CYP2D6, CYP2D6 (gene 1565) (UniProt P10635); test: NVS_ADME_hCYP2D6: NovaScreen (NVS) CYP450-related Enzyme Activity (ADME) Assay for human CYP2D6 (AID 2283107; active means hit-call score of the fitted dose curve at least 0.9, where 1 is the maximum)
Method in brief: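 Fluorescence intensity read 1 h post-dosing; insect-cell-expressed recombinant protein with fluorogenic substrate, no cells. Activity is scored as signal loss relative to acetonitrile baseline, first at a single 10 uM concentration in duplicate, then as concentration series for confirmed actives.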

[6] = target: human CYP2B6, CYP2B6 (gene 1555) (UniProt P20813); test: NVS_ADME_hCYP2B6: NovaScreen (NVS) CYP450-related Enzyme Activity (ADME) Assay for human CYP2B6 (AID 2283101; active means hit-call score of the fitted dose curve at least 0.9, where 1 is the maximum)
Method in brief: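 Fluorescence-based enzyme activity of recombinant human CYP2B6, measured 1 h post-dose against acetonitrile vehicle baseline. Screened at a single concentration of 10 uM in duplicate before concentration-response follow-up.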

[7] = target: human CYP1A2, CYP1A2 (gene 1544) (UniProt P05177); test: NVS_ADME_hCYP1A2: NovaScreen (NVS) CYP450-related Enzyme Activity (ADME) Assay for human CYP1A2 (AID 2283102; active means hit-call score of the fitted dose curve at least 0.9, where 1 is the maximum;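 on AC50: potency for inhibition since loss of fluorescence marks reduced CYP1A2 activity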)
Method in brief: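 Fluorescence-intensity enzyme activity read-out, taken 0.5 h post-dosing, using insect-cell-derived recombinant CYP1A2 and specific fluorescent substrate. Acetonitrile served as negative control/baseline. Single-concentration duplicate screen at 10 uM, then concentration-response follow-up.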

[8] = target: Cytochrome P450 3A4 (Homo sapiens) (UniProt P08684); test: NVS_ADME_hCYP3A4: NovaScreen (NVS) CYP450-related Enzyme Activity (ADME) Assay for human CYP3A4 (AID 2283110; active means hit-call score of the fitted dose curve at least 0.9, where 1 is the maximum)
Method in brief: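 Compounds screened in duplicate at 10 uM, with follow-up concentration-response for actives, against insect-cell-expressed recombinant enzyme. Activity read by fluorescence 0.33 h after dosing; loss of signal versus acetonitrile control indicates inhibition.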

[9] = target: Cytochrome P450 2C19 (Homo sapiens) (UniProt P33261); test: NVS_ADME_hCYP2C19: NovaScreen (NVS) CYP450-related Enzyme Activity (ADME) Assay for human CYP2C19 (AID 2283113; active means hit-call score of the fitted dose curve at least 0.9, where 1 is the maximum;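 on AC50: potency for inhibition seen as loss of fluorescent signal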)
Method in brief: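 Recombinant insect-cell-expressed enzyme, fluorescent substrate, 1 h after chemical addition, fluorescence intensity. Baseline = acetonitrile vehicle; activity scored as signal loss. Primary HTS single concentration 10 uM, duplicate; actives retested in concentration series.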

[10] = target: Cytochrome P450 2C18 (Homo sapiens) (UniProt P33260); test: NVS_ADME_hCYP2C18: NovaScreen (NVS) CYP450-related Enzyme Activity (ADME) Assay for human CYP2C18 (AID 2283103)
Method in brief: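 Enzyme activity measured by fluorescence 0.5 h after compound addition, using recombinant CYP2C18 and a specific substrate. Actives from duplicate 10 uM screening were retested in concentration series (top 20 uM); acetonitrile served as negative baseline.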

[11] = target: human CYP2C8, CYP2C8 (gene 1558) (UniProt P10632); test: NVS_ADME_hCYP2C8: NovaScreen (NVS) CYP450-related Enzyme Activity (ADME) Assay for human CYP2C8 (AID 2283104)
Method in brief: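 Fluorescence readout of substrate turnover by recombinant CYP2C8 after 0.5 h, baseline acetonitrile. Single-concentration duplicate screen at 10 uM preceded singleton concentration series (max 20 uM) for compounds passing the inhibition threshold.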

[12] = target: human CYP2C9, CYP2C9 (gene 1559) (UniProt P11712); test: NVS_ADME_hCYP2C9: NovaScreen (NVS) CYP450-related Enzyme Activity (ADME) Assay for human CYP2C9 (AID 2283108; active means hit-call score of the fitted dose curve at least 0.9, where 1 is the maximum)
Method in brief: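 Fluorescence readout of CYP2C9 activity (SF9-expressed human enzyme) at 0.75 h. The primary screen used 10 uM in duplicate, with concentration-response follow-up for actives; acetonitrile was the negative control.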

[13] = target: rat CYP1A2, Cyp1a2 (gene 24297) (UniProt P04799); test: NVS_ADME_rCYP1A2: NovaScreen (NVS) CYP450-related Enzyme Activity (ADME) Assay for rat CYP1A2 (AID 2283115; active means hit-call score of the fitted dose curve at least 0.9, where 1 is the maximum)
Method in brief: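 Primary testing ran in duplicate at 10 uM, with actives re-tested across concentration series. Fluorescence intensity from substrate turnover by recombinant protein, measured 1 hour post-dosing, with signal loss scored against acetonitrile vehicle.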

[14] = target: human CYP2J2, CYP2J2 (gene 1573) (UniProt P51589); test: NVS_ADME_hCYP2J2: NovaScreen (NVS) CYP450-related Enzyme Activity (ADME) Assay for human CYP2J2 (AID 2283106; active means hit-call score of the fitted dose curve at least 0.9, where 1 is the maximum)
Method in brief: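 Chemicals were first tested at 10 uM in duplicate, and hits meeting criteria such as 30% inhibition were run in singleton concentration series with a 20 uM top concentration. Enzyme activity of recombinant CYP2J2 was measured by fluorescence after 1 h, relative to acetonitrile.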

[15] = target: human CYP4F12, CYP4F12 (gene 66002) (UniProt Q9HCS2); test: NVS_ADME_hCYP4F12: NovaScreen (NVS) CYP450-related Enzyme Activity (ADME) Assay for human CYP4F12 (AID 2283111; active means hit-call score of the fitted dose curve at least 0.9, where 1 is the maximum)
Method in brief: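 Recombinant enzyme with a fluorescent substrate, signal read at 0.5 h post-dose; activity loss analysed relative to acetonitrile. Compounds first run in duplicate at 10 uM, with follow-up concentration-response testing of actives.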

[16] = target: human CYP19A1, CYP19A1 (gene 1588) (UniProt P11511); test: NVS_ADME_hCYP19A1: NovaScreen (NVS) CYP450-related Enzyme Activity (ADME) Assay for human CYP19A1 (AID 2283098; active means hit-call score of the fitted dose curve at least 0.9, where 1 is the maximum;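 on AC50: potency for inhibitors seen as loss of fluorescent enzyme signal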)
Method in brief: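 Primary testing was in duplicate at a single 10 uM concentration, with actives followed up in concentration-response series. Fluorescence read-out of recombinant enzyme activity at 0.5 h, cell-free. Acetonitrile was the negative-control baseline.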

[17] = target: rat CYP2A2, Cyp2a2 (gene 24895) (UniProt P15149); test: NVS_ADME_rCYP2A2: NovaScreen (NVS) CYP450-related Enzyme Activity (ADME) Assay for rat CYP2A2 (AID 2283116; active means hit-call score of the fitted dose curve at least 0.9, where 1 is the maximum)
Method in brief: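 Compounds first tested in duplicate at 10 uM, then in singleton concentration series up to 20 uM when over threshold. Activity of the recombinant enzyme read by fluorescence at 0.2 h, normalised to acetonitrile vehicle.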

rat CYP2B1, gene 24300 = test: NVS_ADME_rCYP2B1: NovaScreen (NVS) CYP450-related Enzyme Activity (ADME) Assay for rat CYP2B1 (AID 2283117; active means hit-call score of the fitted dose curve at least 0.9, where 1 is the maximum)
Method in brief: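 Cell-free fluorescence enzyme assay, recombinant rat CYP2B1, 0.75 h after dosing. Single-concentration duplicates at 10 uM preceded concentration series (max 20 uM) for actives; acetonitrile as negative-control baseline.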

Measured: AC50

Chain of human CYP1A2, CYP1A2 (gene 1544) (P05177 whole entry, looked up): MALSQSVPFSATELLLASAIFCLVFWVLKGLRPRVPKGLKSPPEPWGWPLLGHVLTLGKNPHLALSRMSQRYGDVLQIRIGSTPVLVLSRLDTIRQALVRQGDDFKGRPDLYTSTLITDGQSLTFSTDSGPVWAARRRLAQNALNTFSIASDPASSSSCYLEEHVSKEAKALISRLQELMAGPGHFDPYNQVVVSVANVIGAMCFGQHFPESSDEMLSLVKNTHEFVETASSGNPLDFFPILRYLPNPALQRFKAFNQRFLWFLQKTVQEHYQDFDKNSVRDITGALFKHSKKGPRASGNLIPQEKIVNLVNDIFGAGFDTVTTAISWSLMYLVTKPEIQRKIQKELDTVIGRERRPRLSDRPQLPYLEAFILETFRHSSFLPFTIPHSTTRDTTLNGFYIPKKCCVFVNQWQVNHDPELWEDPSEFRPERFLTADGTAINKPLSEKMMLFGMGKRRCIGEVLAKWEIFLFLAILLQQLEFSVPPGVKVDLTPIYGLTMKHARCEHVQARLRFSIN
Chain of Cytochrome P450 2C18 (Homo sapiens) (P33260 whole entry, looked up): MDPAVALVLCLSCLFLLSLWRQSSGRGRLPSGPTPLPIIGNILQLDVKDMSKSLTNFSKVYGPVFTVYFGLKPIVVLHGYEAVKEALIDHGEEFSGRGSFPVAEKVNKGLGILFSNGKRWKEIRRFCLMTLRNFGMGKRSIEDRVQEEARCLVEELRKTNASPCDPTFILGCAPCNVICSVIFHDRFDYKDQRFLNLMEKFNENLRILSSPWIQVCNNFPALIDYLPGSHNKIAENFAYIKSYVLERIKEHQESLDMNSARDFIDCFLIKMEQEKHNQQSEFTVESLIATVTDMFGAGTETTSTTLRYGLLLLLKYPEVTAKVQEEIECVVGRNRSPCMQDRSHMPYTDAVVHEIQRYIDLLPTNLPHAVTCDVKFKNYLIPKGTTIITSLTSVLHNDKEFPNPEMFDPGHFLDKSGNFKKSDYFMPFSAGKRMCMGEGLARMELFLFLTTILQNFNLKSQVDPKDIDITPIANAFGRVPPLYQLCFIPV
Chain of human CYP2C8, CYP2C8 (gene 1558) (P10632 whole entry, looked up): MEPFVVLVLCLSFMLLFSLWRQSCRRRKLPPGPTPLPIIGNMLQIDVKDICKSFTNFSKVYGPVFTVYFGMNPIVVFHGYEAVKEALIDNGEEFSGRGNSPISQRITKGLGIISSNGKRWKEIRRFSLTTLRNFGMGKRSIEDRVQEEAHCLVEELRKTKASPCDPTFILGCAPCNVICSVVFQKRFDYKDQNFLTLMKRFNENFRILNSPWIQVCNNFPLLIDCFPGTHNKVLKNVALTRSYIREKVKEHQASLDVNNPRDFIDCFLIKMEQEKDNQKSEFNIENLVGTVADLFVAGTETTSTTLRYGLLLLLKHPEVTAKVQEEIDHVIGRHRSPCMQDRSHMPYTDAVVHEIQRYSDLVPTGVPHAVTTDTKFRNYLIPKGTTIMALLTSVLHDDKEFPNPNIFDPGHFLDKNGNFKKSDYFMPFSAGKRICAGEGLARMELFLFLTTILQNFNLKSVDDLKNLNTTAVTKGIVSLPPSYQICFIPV
Chain of human CYP2C9, CYP2C9 (gene 1559) (P11712 whole entry, looked up): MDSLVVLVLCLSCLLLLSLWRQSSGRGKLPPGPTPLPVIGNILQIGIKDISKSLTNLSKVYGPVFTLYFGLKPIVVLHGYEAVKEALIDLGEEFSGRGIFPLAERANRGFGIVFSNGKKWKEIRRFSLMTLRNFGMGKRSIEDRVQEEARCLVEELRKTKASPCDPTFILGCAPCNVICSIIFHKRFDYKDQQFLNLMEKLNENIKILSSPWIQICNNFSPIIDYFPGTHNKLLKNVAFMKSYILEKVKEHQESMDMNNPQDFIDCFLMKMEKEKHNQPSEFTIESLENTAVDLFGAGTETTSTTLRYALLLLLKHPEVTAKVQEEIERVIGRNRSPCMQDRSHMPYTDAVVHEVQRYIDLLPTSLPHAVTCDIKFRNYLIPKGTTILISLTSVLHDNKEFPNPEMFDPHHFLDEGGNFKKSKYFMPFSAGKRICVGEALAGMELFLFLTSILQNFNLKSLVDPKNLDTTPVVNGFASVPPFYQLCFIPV
Chain of human CYP19A1, CYP19A1 (gene 1588) (P11511 whole entry, looked up): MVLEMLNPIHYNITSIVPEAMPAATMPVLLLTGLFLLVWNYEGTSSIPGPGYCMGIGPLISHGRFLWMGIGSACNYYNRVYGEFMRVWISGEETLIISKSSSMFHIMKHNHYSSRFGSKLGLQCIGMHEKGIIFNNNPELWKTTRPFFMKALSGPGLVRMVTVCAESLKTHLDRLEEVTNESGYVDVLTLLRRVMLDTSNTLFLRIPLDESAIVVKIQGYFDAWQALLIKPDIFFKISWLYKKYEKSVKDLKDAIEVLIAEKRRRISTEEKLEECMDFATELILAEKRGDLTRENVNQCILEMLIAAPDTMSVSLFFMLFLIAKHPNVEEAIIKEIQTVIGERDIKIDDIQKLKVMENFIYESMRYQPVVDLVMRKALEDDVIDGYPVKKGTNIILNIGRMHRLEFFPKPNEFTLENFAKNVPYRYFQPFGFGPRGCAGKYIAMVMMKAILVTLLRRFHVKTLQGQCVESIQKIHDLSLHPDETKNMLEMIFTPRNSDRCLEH
Chain of human CYP2B6, CYP2B6 (gene 1555) (P20813 whole entry, looked up): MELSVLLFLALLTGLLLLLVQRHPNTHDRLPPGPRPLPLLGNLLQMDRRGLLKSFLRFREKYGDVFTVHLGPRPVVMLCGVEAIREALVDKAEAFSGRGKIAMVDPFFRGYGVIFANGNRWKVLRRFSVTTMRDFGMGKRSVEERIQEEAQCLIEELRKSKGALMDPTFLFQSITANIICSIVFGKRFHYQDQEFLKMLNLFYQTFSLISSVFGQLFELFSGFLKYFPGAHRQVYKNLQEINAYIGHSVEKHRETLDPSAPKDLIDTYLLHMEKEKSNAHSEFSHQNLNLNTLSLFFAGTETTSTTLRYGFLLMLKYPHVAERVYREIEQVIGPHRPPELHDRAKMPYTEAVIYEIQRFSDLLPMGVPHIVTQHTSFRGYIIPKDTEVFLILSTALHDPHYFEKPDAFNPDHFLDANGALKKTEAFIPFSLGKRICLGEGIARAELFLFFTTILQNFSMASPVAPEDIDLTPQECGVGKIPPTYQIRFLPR
Chain of rat CYP2A2, Cyp2a2 (gene 24895) (P15149 whole entry, looked up): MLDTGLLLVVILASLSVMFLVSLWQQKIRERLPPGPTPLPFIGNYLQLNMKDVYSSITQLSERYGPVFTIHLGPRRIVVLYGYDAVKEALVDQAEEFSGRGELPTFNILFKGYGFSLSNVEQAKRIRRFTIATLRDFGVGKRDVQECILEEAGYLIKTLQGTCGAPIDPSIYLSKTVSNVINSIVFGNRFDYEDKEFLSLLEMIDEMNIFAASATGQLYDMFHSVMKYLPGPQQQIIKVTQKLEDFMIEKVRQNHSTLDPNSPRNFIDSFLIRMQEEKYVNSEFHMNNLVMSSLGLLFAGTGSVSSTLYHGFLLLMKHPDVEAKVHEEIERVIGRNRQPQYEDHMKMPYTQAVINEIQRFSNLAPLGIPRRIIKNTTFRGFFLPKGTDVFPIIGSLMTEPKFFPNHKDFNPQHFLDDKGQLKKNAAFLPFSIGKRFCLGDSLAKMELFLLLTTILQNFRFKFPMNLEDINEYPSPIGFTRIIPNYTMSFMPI
Chain of Cytochrome P450 3A4 (Homo sapiens) (P08684 whole entry, looked up): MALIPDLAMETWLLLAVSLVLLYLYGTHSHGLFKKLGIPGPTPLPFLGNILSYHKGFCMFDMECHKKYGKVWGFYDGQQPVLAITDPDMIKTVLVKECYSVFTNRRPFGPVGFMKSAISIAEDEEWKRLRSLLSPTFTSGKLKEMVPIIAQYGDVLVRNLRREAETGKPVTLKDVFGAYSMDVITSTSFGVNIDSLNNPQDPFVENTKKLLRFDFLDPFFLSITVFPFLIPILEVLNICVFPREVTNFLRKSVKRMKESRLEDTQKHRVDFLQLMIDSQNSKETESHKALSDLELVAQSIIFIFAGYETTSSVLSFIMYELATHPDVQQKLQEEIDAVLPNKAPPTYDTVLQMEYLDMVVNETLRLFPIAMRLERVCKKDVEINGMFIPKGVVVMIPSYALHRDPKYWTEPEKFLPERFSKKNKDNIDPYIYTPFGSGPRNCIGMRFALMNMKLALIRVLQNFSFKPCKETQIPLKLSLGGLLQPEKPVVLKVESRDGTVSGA
Chain of human CYP2J2, CYP2J2 (gene 1573) (P51589 whole entry, looked up): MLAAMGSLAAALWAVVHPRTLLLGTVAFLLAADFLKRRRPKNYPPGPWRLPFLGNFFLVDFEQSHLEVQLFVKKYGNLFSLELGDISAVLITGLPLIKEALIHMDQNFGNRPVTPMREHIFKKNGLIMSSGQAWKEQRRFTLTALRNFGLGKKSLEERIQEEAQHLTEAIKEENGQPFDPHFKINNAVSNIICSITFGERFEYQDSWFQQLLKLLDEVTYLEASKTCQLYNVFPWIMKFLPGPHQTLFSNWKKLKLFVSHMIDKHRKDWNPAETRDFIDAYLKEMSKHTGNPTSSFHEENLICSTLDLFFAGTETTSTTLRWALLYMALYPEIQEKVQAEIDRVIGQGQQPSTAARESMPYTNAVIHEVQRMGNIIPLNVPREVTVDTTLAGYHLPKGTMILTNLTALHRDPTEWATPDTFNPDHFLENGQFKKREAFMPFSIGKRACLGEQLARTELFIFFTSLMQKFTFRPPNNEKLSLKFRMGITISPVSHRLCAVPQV
Chain of rat CYP1A2, Cyp1a2 (gene 24297) (P04799 whole entry, looked up): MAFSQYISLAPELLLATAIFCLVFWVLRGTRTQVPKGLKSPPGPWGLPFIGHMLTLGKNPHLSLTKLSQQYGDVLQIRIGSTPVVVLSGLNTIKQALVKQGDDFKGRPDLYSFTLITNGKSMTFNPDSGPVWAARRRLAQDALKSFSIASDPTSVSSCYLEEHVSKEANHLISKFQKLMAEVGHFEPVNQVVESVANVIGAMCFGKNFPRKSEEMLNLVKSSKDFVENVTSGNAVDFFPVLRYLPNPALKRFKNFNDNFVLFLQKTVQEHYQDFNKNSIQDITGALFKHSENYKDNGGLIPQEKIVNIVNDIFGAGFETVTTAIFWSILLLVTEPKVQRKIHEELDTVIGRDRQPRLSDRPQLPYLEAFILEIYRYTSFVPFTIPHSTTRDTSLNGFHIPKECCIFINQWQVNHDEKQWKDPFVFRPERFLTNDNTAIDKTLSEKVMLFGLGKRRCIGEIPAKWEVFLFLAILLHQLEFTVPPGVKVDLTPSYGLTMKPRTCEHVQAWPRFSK

COc1nc(C)nc(NC(=O)NS(=O)(=O)c2ccccc2Cl)n1
inactive: [1] | [2] | [3] | [4] | [5]

C=CC1(C)OC(=O)N(c2cc(Cl)cc(Cl)c2)C1=O (stereo not drawn)
active: [6] 6.73 µM and 5.83 µM | [9] 5.01 µM and 10 µM and 1.87 µM
inactive: [1] | [2] | [3] | [4] | [7] | [8]

COC(=O)C(C)Oc1ccc(Oc2ccc(Cl)cc2Cl)cc1 (stereo not drawn)
inactive: [1] | [2] | [3] | [4]
active: [9] 10 µM and 14.1 µM and 7.91 µM

Cc1ccc(-c2c(Cl)nc(C#N)n2S(=O)(=O)N(C)C)cc1
inactive: [13]
active: [1] 28.8 µM | [2] 13.4 µM | [3] 30 µM | [4] 25 µM | [7] 5.8 µM | [10] 10 µM | [11] 3.9 µM | [12] 4.54 µM | [9] 7.38 µM

CS/C(C)=N/OC(=O)N(C)SN(C)C(=O)O/N=C(\C)SC
active: [1] 35.6 µM | [2] 16 µM | [3] 5.3 µM | [4] 28.4 µM | [14] 2.79 µM | [5] 0.934 µM | [12] 5.64 µM | [9] 3.43 µM
inactive: [15]

CCCCC(CC)COC(=O)c1ccccc1C(=O)OCC(CC)CCCC (stereo not drawn)
inactive: [1] | [2] | [10] | [12] | [9]
active: [4] 5 µM | [16] 3.05 µM

CCCCOC(=O)c1ccccc1C(=O)OCCCC
inactive: [1] | [2] | [4] | [16] | [11] | [17] | rat CYP2B1, gene 24300
active: [3] 29.2 µM and 31.4 µM | [7] 7.03 µM and 7.88 µM | [9] 6.73 µM and 7.37 µM | rat CYP2B1, gene 24300 2.31 µM

CCNc1nc(Cl)nc(NC(C)C)n1
inactive: [1] | [2] | [3] | [4] | [16] | [17] | rat CYP2B1, gene 24300
active: [7] 14.8 µM and 9.2 µM | [9] 10 µM

CCCN(CCC)c1c([N+](=O)[O-])cc(S(N)(=O)=O)cc1[N+](=O)[O-]
active: [1] 39.5 µM [middle of 4 runs] | [2] 39.7 µM [middle of 4 runs] | [3] 30.2 µM [middle of 4 runs] | [4] 32.3 µM [middle of 4 runs] | [10] 2.71 µM | [11] 4.89 µM | [9] 1.34 µM [middle of 4 runs] | rat CYP2B1, gene 24300 7.63 µM
inactive: [6] | [8]

O=C(Nc1ccccc1)Nc1ccnc(Cl)c1
inactive: [1] | [4] | [16] | [13]
active: [2] 20 µM | [3] 33.5 µM | [14] 2.15 µM | [12] 2.46 µM | rat CYP2B1, gene 24300 6.41 µM

CNC(=S)S
inactive: [1] | [2] | [16] | [7] | [10] | [12]
active: [3] 11.9 µM | [4] 23.3 µM | [9] 7.58 µM

CC(C)Oc1cc(-n2nc(C(C)(C)C)oc2=O)c(Cl)cc1Cl
inactive: [9]
active: [1] 31.9 µM | [2] 31.2 µM | [3] 31.3 µM | [4] 30.5 µM | [7] 6.42 µM
